Test results: PubChem BioAssay (NCI)
This is part of a sample that, as a whole, favours compounds with a hit. Of some 79,000 tested, about 15% had one in any assay. Unmarked numbers belong to inactive results. Active and inactive are the calls of the source. No stated cut-off is given here; in the data, active means growth inhibition above about 70%; inactive means the rest.

Assays:
[1] = NCI Yeast Anticancer Drug Screen. Data for the rad50 strain (AID 155);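 further: 0% = growth of vehicle-only cultures of the same strain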; conditions: S. cerevisiae rad50 strain growth inhibition, stronger effect = higher value
Outline: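 Yeast carrying a defined DNA repair defect were exposed to test compounds, and growth was compared with vehicle-treated controls to give percent inhibition.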

[2] = NCI Yeast Anticancer Drug Screen. Data for the mec2-1 strain (AID 157); conditions: S. cerevisiae mec2-1 strain, stronger effect = higher value
Outline: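 Vehicle-treated cultures served as reference for growth inhibition of compound-exposed mec2-1 yeast.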

[3] = NCI Yeast Anticancer Drug Screen. Data for the sgs1 mgt1 strain (AID 161);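 further: 0% = growth of cultures given vehicle only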; conditions: S. cerevisiae sgs1 mgt1 strain, stronger effect = higher value
Outline: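 Read-out: growth inhibition vs vehicle controls. Cells: mutant yeast strain deficient in DNA damage repair.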

[4] = NCI Yeast Anticancer Drug Screen. Data for the cln2 rad14 strain (AID 165);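 further: 0% = growth equal to vehicle treated cultures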; conditions: S. cerevisiae cln2 rad14 strain, stronger effect = higher value
Outline: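 Each compound was tested on cln2 rad14 yeast. Inhibition of growth was calculated against vehicle-exposed controls.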

[5] = NCI Yeast Anticancer Drug Screen. Data for the bub3 strain (AID 167); conditions: S. cerevisiae bub3 mutant strain, stronger effect = higher value
Outline: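 Compounds were applied to a genetically altered yeast strain carrying a cell-cycle control defect. Growth inhibition was scored against vehicle-treated controls.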

[6] = NCI Yeast Anticancer Drug Screen. Data for the mlh1 rad18 strain (AID 175); conditions: S. cerevisiae mlh1 rad18 strain growth inhibition, stronger effect = higher value
Outline: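 Vehicle-treated cultures served as the reference for growth inhibition in a yeast strain carrying DNA damage repair alterations exposed to each compound.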

[7] = at 5.0 µM (retest, dose inferred, filed as 0.5)
[8] = at 50.0 µM (retest, dose inferred, filed as 5.0)

SMILES | growth inhibition [1, 7] [%] | growth inhibition [1, 8] | growth inhibition ([1]; at 50.0 µM) | growth inhibition [2, 7] [%] | growth inhibition [2, 8] | growth inhibition ([2]; at 50.0 µM) | growth inhibition [3, 7] [%] | growth inhibition [3, 8] | growth inhibition ([3]; at 50.0 µM) | growth inhibition [4, 7] [%] | growth inhibition [4, 8] | growth inhibition ([4]; at 50.0 µM) | growth inhibition [5, 7] [%] | growth inhibition [5, 8] | growth inhibition ([5]; at 50.0 µM) | growth inhibition [6, 7] [%] | growth inhibition [6, 8] | growth inhibition ([6]; at 50.0 µM)
CNC(=O)OCc1c(COC(=O)NC)c(-c2ccc(OC)cc2)n2c1CCC2 | 28 | 33% | 28.4% | 19 | 21% | 74.9% (active) | 44 | 68% | 70.9% (active) | 38 | 43% | 73.7% (active) | 50 | 46% | 48.4% | 23 | 32% | 92.6% (active)
C[CH2][Ge]([CH2]C)[CH2]C.C[CH2][Ge]([Cl])[CH2]C.C[CH2][Ge][CH2]C | 19 | 96% (active) | 98% (active) | 15 | 98% (active) | 98.6% (active) | 23 | 96% (active) | 98.1% (active) | 8 | 94% (active) | 97% (active) | 17 | 96% (active) | 98.2% (active) | 12 | 95% (active) | 98.2% (active)
C/C(O)=C(/C=N/C(=S)Nc1ccc(S(N)(=O)=O)cc1)C(=O)Nc1ccccc1C | 0 | 18% | 79.7% (active) | -10 | -4% | 81.7% (active) | -5 | -2% | 68.8% | -14 | 6% | 81.3% (active) | -13 | -6% | 67.5% | 3 | -15% | 89.4% (active)
O=C(Oc1ccccc1)c1ccc2ccccc2c1O | -4 | -38% | 15.8% | -5 | -35% | 6.05% | -5 | -14% | 2.7% | -2 | -59% | -47.1% | 36 | 52% | 77.7% (active) | -4 | -27% | 4.1%
FC(F)(F)c1ccc(NC(=S)SCc2ccc(Cl)cc2)cc1 | 8 | 99% (active) | 99.3% (active) | 5 | 99% (active) | 99.7% (active) | 13 | 99% (active) | 99.5% (active) | -3 | 98% (active) | 99.4% (active) | 26 | 99% (active) | 99.5% (active) | 17 | 99% (active) | 99.5% (active)
CC(C)c1cc2c(cc1O)C(O)C1(O)CCCC(C)(C)[C@H]1CC2 (stereo partly drawn) | -6 | 99% (active) | 91.4% (active) | -1 | 100% (active) | 93.7% (active) | -1 | 99% (active) | 93% (active) | -11 | 99% (active) | 91.6% (active) | 6 | 99% (active) | 93% (active) | -3 | 99% (active) | 91.8% (active)
